High-throughput results as filed in PubChem.
Compounds with a hit are over-represented: about 19% of the library has one in this group of screens.
HT1080 IDH1KD tx = qHTS for induction of synthetic lethality in tumor cells producing 2HG: qHTS for the HT-1080-IDH1KD cell line; HT-1080 IDH1 knockdown viability, ATP luminescence, 48 h; Potency, µM (doses to about 46.1 µM), hits mostly cytotoxic; hit rate 2% among 360,000; AID 686971, 2013
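IDH1KD HT-1080 cells, 750/well, RPMI + 5% FBS; compound pinned after 2 h settling; 48 h, 37 °C; CellTiter-Glo luminescence; % activity normalised to DMSO and no-cell wells; curves fitted, classed by r2 and efficacy.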
TDP1 cell noCPT = qHTS for Inhibitors of human tyrosyl-DNA phosphodiesterase 1 (TDP1): qHTS in cells in absence of CPT; DT40 Tdp1-/- hTDP1 cells, no CPT, ATP luminescence, 48 h; Potency, µM (doses to about 46.2 µM), usual class: inhibitors; hit rate 15% among 420,000; AID 686978, 2013; note: nearly all actives have a fitted effect of over 55% in size
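Growth of hTDP1-complemented DT40 Tdp1-knockout cells is measured by ATP luminescence after at least 48 hr compound exposure at 37 °C, with DMSO substituting for the 20 nM CPT used in the parallel screen.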
IL-1B inflam inh = qHTS for Inhibitors of Inflammasome Signaling: IL-1-beta AlphaLISA Primary Screen; THP-1 LPS/ATP IL-1B secretion, AlphaLISA, 16 h; active compounds read low; activity change, % at 57.5 µM; hit rate 4.7% among 360,000; AID 743279, 2014; in the data active = activity change below about -50%; inconclusive = mostly about -30% to -49%
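Secreted IL-1B measured by AlphaLISA bead assay after 16 h compound exposure of THP-1 cells; compounds (final up to 57.5 uM) added 1 h before LPS (250 ng/mL) and ATP (1.25 mM) stimulation; lower signal means less secretion.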
TDP1 cell CPT = qHTS for Inhibitors of human tyrosyl-DNA phosphodiesterase 1 (TDP1): qHTS in cells in presence of CPT; chicken DT40 Tdp1-/-;hTDP1 cells + 20 nM CPT, ATP luminescence, 48 h; Potency, µM (doses to about 46.2 µM), actives largely listed as inhibitors; hit rate 12% among 420,000; AID 686979, 2013; note: nearly all actives have a fitted effect of over 55% in size
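Cell growth measured by CellTiter-Glo luminescence after a minimum 48 h, 37 C compound exposure with 20 nM CPT in Tdp1-knockout DT40 cells stably expressing hTDP1, seeded 400/well; qHTS titration format.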
HT1080-NT tox = qHTS for induction of synthetic lethality in tumor cells producing 2HG: qHTS for the HT-1080-NT fibrosarcoma cell line; hit rate 1.6% among 360,000; AID 686970, 2013; HT-1080-NT fibrosarcoma viability, CellTiter-Glo ATP luminescence, 48 h; Potency, µM (top dose mostly 46.1 µM), hits mostly cytotoxic;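 note: NT is the 2HG producing partner of a matched IDH1 knockdown line; nearly all actives have a fitted effect of over 55% in size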
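Luminescent CellTiter-Glo readout after 48 hours of compound exposure at 37 degrees C defined viability of HT-1080-NT cells. Activity was normalized to DMSO wells and cell-free media wells; concentration-response curves were fitted and assigned curve classes.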
Large screens that a line does not name were inactive. Unless noted, calls come from the whole dose curve; as a rule, active = well fitted curve in the direction sought with a large enough effect; inconclusive = small, poorly fitted or top-dose-only effect, or another doubt; inactive = no such curve, though single readings can be large; an effect the other way counts as inactive or inconclusive.

c1cc(CNC23CC4CC(CC(C4)C2)C3)ccn1	none
CCOc1ccc2c(=O)c(Oc3ccccc3)c(C)oc2c1	TDP1 cell noCPT 21µM, TDP1 cell CPT inconclusive
CN(C)c1ccc(CC2CCc3ccccc32)cc1 (stereo not given)	TDP1 cell CPT inconclusive (no result: HT1080 IDH1KD tx, IL-1B inflam inh, HT1080-NT tox)
CN(CCc1ccccc1)C(=O)c1ccc(NC(=O)Cc2ccc(NC(=O)C3CCN(C(=O)C4CCCC4)CC3)cc2)cc1	HT1080 IDH1KD tx inconclusive, TDP1 cell noCPT 23.1µM, IL-1B inflam inh inconclusive, TDP1 cell CPT 16.4µM
CCOCc1cc(=O)[nH]c(SC)n1	none
CCCCn1c(N)c(N(C(=O)CSc2nnc(C)n2-c2ccccc2)C2CCCC2)c(=O)[nH]c1=O	none
Cc1cccc(CCN=c2c([N+](=O)[O-])nn(-c3ccccc3)n2O)c1	TDP1 cell noCPT inconclusive, IL-1B inflam inh inconclusive, TDP1 cell CPT 14.6µM
CC(CCO)Nc1nc2c(c(=O)n(C)c(=O)n2C)n1Cc1cccc(Br)c1 (stereo not given)	TDP1 cell noCPT 21µM, TDP1 cell CPT 12µM
Cc1ccc(S(=O)(=O)NCc2ccc(C(=O)N3CCN(Cc4ccccc4)CC3)cc2)cc1	TDP1 cell noCPT inconclusive, IL-1B inflam inh -79, TDP1 cell CPT inconclusive, HT1080-NT tox inconclusive
[O-][N+](=NC1C=Cc2ccccc21)C1C=Cc2ccccc21 (stereo not given)	none (no result: HT1080 IDH1KD tx, IL-1B inflam inh, HT1080-NT tox)
CC(C)NC(=O)N(C)C[C@H]1Oc2c(NC(=O)Nc3ccc(C(F)(F)F)cc3)cccc2C(=O)N([C@H](C)CO)C[C@@H]1C	TDP1 cell noCPT 18µM, IL-1B inflam inh inconclusive, TDP1 cell CPT inconclusive
COc1cccc(-c2cn(C[C@H]3CC[C@@H]([C@@H]4CC[C@H](Cn5cc(-c6cccc(OC)c6)nn5)O4)O3)nn2)c1	TDP1 cell noCPT 16µM, TDP1 cell CPT inconclusive
CC(=O)c1ccc(NC(=O)CSc2nc(C3CCCC3)nc3c2c(=O)n(C)c(=O)n3C)cc1	TDP1 cell noCPT 5.17µM, TDP1 cell CPT 5.17µM (no result: HT1080 IDH1KD tx, IL-1B inflam inh, HT1080-NT tox)
CC1(C)Cc2ccccc2C(/C(=N\Nc2cccc(Cl)c2)C(N)=O)=N1	HT1080 IDH1KD tx 21µM, TDP1 cell noCPT inconclusive, IL-1B inflam inh -54, TDP1 cell CPT inconclusive, HT1080-NT tox 21µM
CC1CCC2C(=O)N(c3ccc(C(=O)Oc4cccc5cccnc45)cc3)C(=O)C2C1 (stereo not given)	HT1080 IDH1KD tx inconclusive, TDP1 cell noCPT 0.65µM, IL-1B inflam inh -86, TDP1 cell CPT 0.73µM, HT1080-NT tox inconclusive
CCOC(=O)C1CCCCN1C(=O)c1cc2ccc(OC)cc2c2cc(OC)c(OC)cc12 (stereo not given)	TDP1 cell noCPT 18.4µM, TDP1 cell CPT inconclusive
CCCn1c2ccc(C)cc2c2nnc(SCCN3CCCCC3)nc21	HT1080 IDH1KD tx inconclusive, TDP1 cell noCPT 21µM, IL-1B inflam inh -66, TDP1 cell CPT 18µM
COC(=O)COc1ccc(S(=O)(=O)N2CCCCC2)cc1[N+](=O)[O-]	none
Cc1ccc2c(c1)C(c1ccc(F)cc1)N(C(=O)COc1ccc(Cl)cc1Cl)CC(=O)N2 (stereo not given)	TDP1 cell noCPT inconclusive, TDP1 cell CPT 21µM (no result: HT1080 IDH1KD tx, IL-1B inflam inh, HT1080-NT tox)
O=C(Nc1nccs1)c1ccc(COc2ccccc2Br)o1	HT1080 IDH1KD tx inconclusive, TDP1 cell noCPT inconclusive, TDP1 cell CPT inconclusive, HT1080-NT tox 10µM
O=C(Cc1cccc(NC(=O)C2CCCN(C(=O)C3CCCCC3)C2)c1)Nc1cccc(C(=O)N2CCCC2)c1 (stereo not given)	none
CCN(CC)C(=O)Cn1cc(C(=O)C(=O)N2CCN(c3ccc(OC)cc3)CC2)c2ccccc21	none
COc1ccc(-c2cc(-c3ccccc3)c(C#N)c(SCC(=O)O)n2)cc1	TDP1 cell noCPT inconclusive
CCO[C@@H]1OC(C(=O)N2CCN(Cc3ccc4c(c3)OCO4)CC2)=C[C@H](C2CCCCC2)[C@H]1CCCO	TDP1 cell noCPT inconclusive, IL-1B inflam inh -60, TDP1 cell CPT 21µM
COc1cc(-c2nnc(SCC(=O)c3ccc(C)cc3)o2)cc(OC)c1OC	HT1080 IDH1KD tx inconclusive, TDP1 cell noCPT 23µM, TDP1 cell CPT inconclusive
CCOC(=O)c1c(C)nc(C)c(C(=O)OCC)c1-c1ccccc1	none
COC(=O)C(C)Sc1ccc2nnc(CCNS(=O)(=O)c3ccccc3)n2n1 (stereo not given)	none
O=c1c(O)c(-c2ccccc2)oc2ccccc12	TDP1 cell noCPT 9.2µM, TDP1 cell CPT inconclusive
CC(C)C[C@H]1CN=C(Nc2ccccc2)N1CCCCc1ccccc1	TDP1 cell noCPT inconclusive, TDP1 cell CPT 26µM
CC1(C(=O)NS(=O)(=O)C2CC2)CCCN(C(=O)c2ccccc2)C1 (stereo not given)	TDP1 cell noCPT 2.06µM, TDP1 cell CPT 5.17µM
CCNc1ncc2nc(CCc3ccccc3)c(=O)n(C[C@H]3CCCO3)c2n1	none (no result: HT1080 IDH1KD tx, IL-1B inflam inh, HT1080-NT tox)
COc1ccc(/C(=C\C(=O)O)c2nccc3cc(OC)c(OC)cc23)cc1OC	none (no result: HT1080 IDH1KD tx, IL-1B inflam inh, HT1080-NT tox)
CCOP(=O)(OCC)C(NC(=O)c1cccs1)c1ccccc1 (stereo not given)	none
Cc1cccc(OCCCCn2nnc3sc4c(c3c2=O)CCC(C)C4)c1 (stereo not given)	none (no result: HT1080 IDH1KD tx, IL-1B inflam inh, HT1080-NT tox)
Cc1cccn2c(=O)c3cc(C#N)c(=O)n(-c4nnc(SCc5ccccc5F)s4)c3nc12	TDP1 cell noCPT 6.5µM, TDP1 cell CPT inconclusive (no result: HT1080 IDH1KD tx, IL-1B inflam inh, HT1080-NT tox)
OCCN1CCN(c2nc(-c3ccccc3O)nc3ccccc23)CC1	HT1080 IDH1KD tx inconclusive, TDP1 cell noCPT 16µM, IL-1B inflam inh -82, HT1080-NT tox inconclusive
CCOC(=O)CCn1c(=O)c2cccn2c2cccnc21	none (no result: HT1080 IDH1KD tx, IL-1B inflam inh, HT1080-NT tox)
CCOc1ccc(Sc2cc(C(=O)NCCCOC)c3ccccc3n2)cc1	TDP1 cell noCPT 16µM, TDP1 cell CPT 21µM (no result: HT1080 IDH1KD tx, IL-1B inflam inh, HT1080-NT tox)
O=C(Nc1cccc(S(=O)(=O)C(F)F)c1)c1ccc(S(=O)(=O)N2CCOCC2)cc1	TDP1 cell noCPT 18µM
Cc1ccc(CN2CCOc3ccc(CN4CCC(Oc5cccnc5)CC4)cc3C2)o1	TDP1 cell noCPT inconclusive (no result: HT1080 IDH1KD tx, IL-1B inflam inh, HT1080-NT tox)
Cc1ccc(NC(=O)CSc2nc(C3CCCC3)nc3c2c(=O)n(C)c(=O)n3C)c(C)c1	none (no result: HT1080 IDH1KD tx, IL-1B inflam inh, HT1080-NT tox)
CCNc1nc(NCc2ccco2)c2ccccc2n1	TDP1 cell noCPT 11.2µM, TDP1 cell CPT 11.2µM (no result: HT1080 IDH1KD tx, IL-1B inflam inh, HT1080-NT tox)
O=c1[nH]nc(Br)c(=O)n1C(c1ccccc1)c1ccccc1	TDP1 cell noCPT inconclusive, TDP1 cell CPT 20.6µM
